Screen size: about 350,000 compounds; about 31,000 (8.9%) were called active. Not shown: some 15% with an inconclusive outcome. Calls come from the whole dose curve; as a rule, active = well fitted inhibition curve with a large enough effect; inconclusive = small, poorly fitted or top-dose-only effect; inactive = no such curve, though single readings can be large or run the other way. The sample as a whole holds a higher share of actives than the screen did.
target: Histone-lysine N-methyltransferase EHMT2 (Homo sapiens) (UniProt Q96KQ7); assay: qHTS Assay for Inhibitors of Histone Lysine Methyltransferase G9a; conditions: G9a H3K9 monomethylation, AlphaScreen, 2 h; series mostly up to 59 µM; activity, negative = inhibition: at the top concentration; note: nearly all actives have a fitted effect of over 75% in size
Summary of the method: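 Readings reflect AlphaScreen signal from monomethyl-H3K9 antibody detection. HMT at 20 nM; substrate b-H3K9 500 nM; cofactor SAM 20 uM; 2 h RT reaction; compounds tested as titrations in qHTS with 15 min preincubation.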
% is set by controls: 0 for no effect and ±100 for the full control effect; potency is the fitted concentration of half-maximal effect.

Histone-lysine N-methyltransferase EHMT2 (Homo sapiens), sequence (Q96KQ7 913-1193 limits assumed): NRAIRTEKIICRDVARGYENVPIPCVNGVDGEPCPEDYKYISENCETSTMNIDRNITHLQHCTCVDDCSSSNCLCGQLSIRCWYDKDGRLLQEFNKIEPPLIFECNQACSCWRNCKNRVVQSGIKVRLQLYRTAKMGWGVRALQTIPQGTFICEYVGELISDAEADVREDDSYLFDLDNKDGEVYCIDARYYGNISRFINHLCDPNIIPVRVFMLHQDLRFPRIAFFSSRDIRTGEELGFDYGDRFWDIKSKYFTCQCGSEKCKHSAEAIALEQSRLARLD

Compound | activity, negative = inhibition | Potency
CC(C)CCNC(=O)CSc1nc2ccccc2nc1Cc1ccc(Cl)cc1 | 14.1% (inactive) | 
COc1ccc(/C(O)=C2/C(=O)C(=O)N(CCCN(C)C)C2c2ccccc2)cc1OC (stereo not drawn) | 20.6% (inactive) | 
N#C/C(=C\c1cccc(F)c1)c1nc(-c2cc3c(ccc4ccccc43)oc2=O)cs1 | 6.36% (inactive) | 
CC(=O)c1c(C)n(S(=O)(=O)c2ccc(Cl)cc2)c2ccc(NS(=O)(=O)c3ccc(Cl)cc3)cc12 | -47.6% (inactive) | 
O=c1ccc(S(=O)(=O)N2CCCC2)cn1Cc1nc(-c2ccccc2)no1 | -6.5% [at 2.33 µM] (inactive) | 
CC(O)CN(Cc1ccc(Cl)cc1)CC(C)O (stereo not drawn) |  | 14.1 µM (active)
COc1ccc(-c2nc3ccccc3n2CCC(C)C)cc1OC | -2.19% [at 102 µM] (inactive) | 
COc1ccc(NC(=O)CSc2nnc(Cc3ccccc3)c(=O)n2N)cc1 | -45.5% [at 102 µM] (inactive) | 
Cc1cn(C)c(CC(=O)NCc2ccccc2)c1C(=O)O | 0.148% (inactive) | 
Cc1ccc(Nc2nnc(-c3ccc(C)c(S(=O)(=O)N4CCCCC4)c3)c3ccccc23)cc1 | 12.6% (inactive) | 
Cc1ccc2c(c1)N(C(=O)Nc1ccc(Br)cc1F)CCO2 | -22.5% (inactive) | 
COc1ccc(/C=C/C(=O)c2ccc(NS(=O)(=O)c3ccc(C)cc3)cc2)cc1O | -14.7% (inactive) | 
CCCOc1ccccc1-c1nc(SCCC(=O)O)n[nH]1 |  | 11.2 µM (active)
CCN(CC(=O)Nc1c(F)cccc1F)C(=O)c1ccc(S(=O)(=O)N2CCCCC2)cc1 | 0.134% [at 12.7 µM] (inactive) | 
COc1ccc(F)cc1C(=O)COC(=O)c1n[nH]c(=O)c2ccccc12 | 0.826% (inactive) | 
COc1cccc(-c2nc(S(=O)(=O)c3ccc(C)cc3)c(NCc3ccccc3)o2)c1 | -39.8% (inactive) | 
CCN(CC)CCNc1ncnc2c1cnn2-c1cc(Cl)ccc1C | -26.5% (inactive) | 
CC(=O)Nc1ccc(/C=C/C(=O)c2ccccc2)cc1 | -1.87% [at 2.33 µM] (inactive) | 
Cc1ccc(C)c(N2CCN(C(=O)CCc3c(C)nc4c(c3C)c(=O)n(C)c(=O)n4C)CC2)c1 | 0.908% (inactive) | 
O=C(COc1ccccc1)Nc1cc2c3c(c1)CC(=O)N3CCC2 | 3.1% [at 102 µM] (inactive) | 

Compound | activity, negative = inhibition | Potency
O=C(NCc1ccc(Cl)cc1)C(=O)NCC1CCCN1S(=O)(=O)c1cccs1 (stereo not drawn) | 1.44% [at 102 µM] (inactive) | 
C[N+]1(CC(O)COc2ccccc2)CCN(C(=O)c2ccc([N+](=O)[O-])cc2)CC1 (stereo not drawn) |  | 6.31 µM (active)
O=C(/C=C/c1ccccc1)c1ccoc1 | 10.3% [at 12.7 µM] (inactive) | 
CCc1cc(-c2n[nH]c(=S)n2CC(C)C)cs1 |  | 1.78 µM (active)
CC1(c2ccccc2)NC(=O)N(CC(=O)Nc2cc(Cl)ccc2N2CCOCC2)C1=O (stereo not drawn) | 22.3% [at 0.501 µM] (inactive) | 
O=C(Nc1nc(-c2ccncc2)cs1)C1COc2ccccc2O1 (stereo not drawn) |  | 2.24 µM (active)
CCCN(CC1CC1)C(=S)NC(=O)c1ccccc1Br | -20% (inactive) | 
Cc1ccc(CNC(=O)CCS(=O)(=O)c2ccc3c(c2)CC(C)N3C(=O)C2CC2)o1 (stereo not drawn) | 17.4% [at 0.0925 µM] (inactive) | 
COc1cccc(OCC(=O)Nc2ccccc2C(N)=O)c1 | 6.62% [at 12.7 µM] (inactive) | 
Cc1ccnc(NS(=O)(=O)c2ccc(NC(=O)c3oc4ccc(F)cc4c3C)cc2)n1 | 6.53% [at 0.501 µM] (inactive) | 
COc1ccc(OC)c(CNC(=O)Cn2nc(C)c3c(C)n(-c4ccc(C)cc4)nc3c2=O)c1 | 18% (inactive) | 
COc1ccc(CS(=O)/C(Cl)=C(/Cl)C(=O)Nc2ccc(OC)nc2)cc1 (stereo not drawn) |  | 11.2 µM (active)
CCOc1ccc2[nH]c(=O)c(CN(Cc3nnnn3Cc3ccccc3)CC3CCCO3)cc2c1 (stereo not drawn) | -25.1% [at 102 µM] (inactive) | 
CCCC(NCC(=O)Nc1ccccc1C(=O)NC1CC1)c1ccccc1 (stereo not drawn) | -2.12% [at 102 µM] (inactive) | 
Cc1cccc(OCc2ccc(C(=O)Nc3ccc(F)cc3)cc2)c1 | 16.2% (inactive) | 
CN(CC(=O)Nc1ccccc1C(F)(F)F)C(=O)Cc1ccccc1F |  | 50.1 µM (active)
O=C(NC(Cc1c[nH]c2ccccc12)C(=O)O)/C(=C/c1ccco1)NC(=O)c1ccccc1 (stereo not drawn) |  | 28.2 µM (active)
CCCCC(CC(C)O)c1n[nH]c(=S)n1-c1ccccc1 (stereo not drawn) |  | 5.01 µM (active)
CCOC(=O)c1ccc(NC(=O)Cn2c(=O)n(-c3ccc(C)cc3)c(=O)c3c2cnn3C)cc1 | 2.42% (inactive) | 
O=C(CN1CCc2ccccc2C1)Nc1cccc(S(=O)(=O)N2CCOCC2)c1 | 15.7% [at 12.7 µM] (inactive) | 

Compound | activity, negative = inhibition | Potency
NC(=O)NC(CC(=O)NNC(=O)c1ccccn1)c1ccc(Cl)cc1 (stereo not drawn) | 54.7% [at 12.7 µM] (inactive) | 
Cc1cc(C(=O)OC(C)C(=O)NC2CCCCC2C)c(C)o1 (stereo not drawn) | -2.74% [at 102 µM] (inactive) | 
CC(=O)NS(=O)(=O)c1ccc2c(c1)Cc1cc(S(=O)(=O)NC(C)=O)ccc1-2 | -3.76% [at 0.501 µM] (inactive) | 
COC(=O)[C@H](Cc1ccccc1)NC(=O)N1CC(C)OC(C)C1 (stereo partly drawn) | 10.9% [at 102 µM] (inactive) | 
Cc1ccccc1CSc1nnc(-c2cccnc2)n1N | 3.07% [at 12.7 µM] (inactive) | 
O=C(/C=C/c1ccccc1)N1CCN(Cc2cc(=O)n3nc(-c4ccccc4F)sc3n2)CC1 | 3.63% (inactive) | 
CCCC(=O)Nc1ccc2oc(-c3ccc(O)c(Br)c3)nc2c1 | -0.852% (inactive) | 
Cc1sc(NC(=O)C2=COCCO2)c(C#N)c1C |  | 11.2 µM (active)
CCc1cc2cc(OC)ccc2nc1SCC(=O)Nc1cc(OC)c(OC)cc1C(=O)O |  | 50.1 µM (active)
CCN1CCC2(CC1)N=C(c1ccc(F)cc1)C(=S)N2C(=O)c1ccc(C)cc1 |  | 10 µM (active)
COc1ccc(OCc2cn3c(C)cc(C)nc3n2)cc1 | 2.35% [at 102 µM] (inactive) | 
COC(=O)C1(C)CC1(c1ccccc1)c1ccccc1 (stereo not drawn) | 48.6% [at 102 µM] (inactive) | 
Cc1cccc(NS(=O)(=O)c2cccc(C(=O)NNC(=O)c3ccccc3O)c2)c1 | 56.9% [at 12.7 µM] (inactive) | 
CN(CC(=O)NCCc1ccc(F)cc1)CC(=O)Nc1ccc(F)c(F)c1F | -24.2% [at 102 µM] (inactive) | 
Cc1ccc(C(=O)N2CCc3cc(CNC(=O)c4ccc(Br)cc4)ccc32)cc1 | -38.8% (inactive) | 
CN1C/C(=C/c2cccs2)C(=O)/C(=C\c2cccs2)C1 | 1.72% [at 12.7 µM] (inactive) | 
Cn1c(=N)n(CC(O)c2ccccc2)c2ccccc21 (stereo not drawn) | 9.45% (inactive) | 
CCOc1ccc(C(O)Cc2nc3ccccc3n2C)cc1 (stereo not drawn) | -10.2% (inactive) | 

From PubChem BioAssay AID504332 (National Center for Advancing Translational Sciences (NCATS), 2011)
